The record followed here is PubChem BioAssay (Tox21).

Assay [1] in a line: qHTS assay for small molecule agonists of the p53 signaling pathway (AID 651631; calls by dose curve; further: nearly all actives have a fitted effect of over 15% in size). The method, boiled down: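 HCT-116 p53RE-bla reporter line, 16 h compound treatment at 37 °C, then fluorescence after 2 h with B/G FRET substrate.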
The nature of assay [2]: qHTS assay for small molecules that induce genotoxicity in human embryonic kidney cells expressing luciferase-tagged ATAD5 (AID 651632). Further: nearly all actives have a fitted effect of over 15% in size. Further: potency means the concentration at half of the fitted maximal effect. The method, boiled down: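 HEK293T cells carrying luciferase-tagged ATAD5 were given compound or DMSO vehicle and incubated 16 hr at 37C, 5% CO2. Luciferase activity was read after 30 min at room temperature with Amplite; a rise signals genotoxic stress.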

Assay [3] in a line: qHTS assay for small molecules that induce genotoxicity in human embryonic kidney cells expressing luciferase-tagged ATAD5 - cell viability (AID 651634; calls by dose curve; further: nearly all actives have a fitted effect of over 25% in size). The method in brief: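 HEK293T cells carrying luciferase-tagged ATAD5, 2,000 cells/well, exposed to compound for 15.5 hr at 37C. Viability read as live-cell protease activity by CellTiter-Fluor fluorescence after 30 min at 37C.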
In general terms: qHTS replaces the single test concentration by a dilution series.

The nature of assay [4]: qHTS assay for small molecule disruptors of the mitochondrial membrane potential - cell viability (AID 720634; calls by dose curve;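 further: human HepG2 liver cancer cells; nearly all actives have a fitted effect of over 20% in size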). The method in brief: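 HepG2 cells, 2,000 per well, attached overnight, then treated 1 hr at 37 C, 5% CO2. Viability read as ATP by CellTiter-Glo luminescence after 30 min at room temperature. Read in the same wells as the m-MPI membrane-potential dye assay.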
A short description of assay [5]: qHTS assay to test for compound auto fluorescence at 590 nm (red) in HepG2 cells (AID 720674). The method, boiled down: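 Red autofluorescence (Ex/Em 540/590 nm, Rose Bengal sodium equivalents) was measured in HepG2 cells, 2,000 per well in MEM plus 10% FBS, plated overnight at 37 C. Readings were taken 1 hr after adding 23 nL compound or DMSO, at 37 C and 5% CO2.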

Assay [6] is described as follows: qHTS assay to test for compound auto fluorescence at 535 nm (green) in HepG2 cells (AID 720675).
The nature of assay [7]: qHTS assay to test for compound auto fluorescence at 460 nm (blue) in HEK293 cells (AID 720678). The method in brief:
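Triamterene serves as the blue fluorophore standard. Compound signal at 405/460 nm is read in HEK293 wells (2,000 cells, 10% dialyzed FBS) after overnight treatment at 37C.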

Assay [8] can be described thus: qHTS assay to test for compound auto fluorescence at 590 nm (red) in HEK293 cells (AID 720679). The method, boiled down:
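We plated HEK293 cells in 10% dialyzed FBS medium, let them adhere for 4-5 hr, then added 23 nL compound. Overnight at 37C and 5% CO2 preceded fluorescence measurement at 540/590nm.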

Assay [9] is described as follows: qHTS assay to test for compound auto fluorescence at 535 nm (green) in HEK293 cells (AID 720680).
Assay [10] can be described thus: qHTS assay to test for compound auto fluorescence at 460 nm (blue) in HEK293 cell free culture (AID 720681). The method, boiled down: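 Blue fluorescence (Ex 405/Em 460 nm, triamterene-equivalent) was read immediately after pin transfer of compound or DMSO into medium (DMEM, 10% FBS) without cells.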
Assay [11] is described as follows: qHTS assay to test for compound auto fluorescence at 535 nm (green) in HEK293 cell free culture (AID 720682). The method, boiled down: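 Steps: dispense DMEM/10% FBS into empty wells; pin in compound or DMSO; measure fluorescence at 485/535 nm. Values are fluorescein equivalents.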
Assay [12] in a line: qHTS assay to test for compound auto fluorescence at 590 nm (red) in HEK293 cell free culture (AID 720683). The method, boiled down:
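Red-channel autofluorescence of compounds in culture medium (DMEM, 10% FBS), no cells, measured at 540/590 nm. Rose Bengal sodium is the reference fluorophore for equivalence.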

Assay [13] in a line: qHTS assay to test for compound auto fluorescence at 590 nm (red) in HepG2 cell free culture (AID 720684). The method, boiled down: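 Steps: dispense MEM/10% FBS medium, no cells; pin compound or DMSO vehicle; read red channel, Ex/Em 540/590 nm. Output given as Rose Bengal sodium equivalents.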
A short description of assay [14]: qHTS assay to test for compound auto fluorescence at 460 nm (blue) in HepG2 cell free culture (AID 720685). The method, boiled down:
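Compound (23 nL) or DMSO pinned into cell-free MEM with 10% FBS; blue fluorescence read at 405/460 nm excitation/emission, expressed as auto-fluorescence equivalency to triamterene.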

A short description of assay [15]: qHTS assay to test for compound auto fluorescence at 535 nm (green) in HepG2 cell free culture (AID 720686).
The nature of assay [16]: qHTS assay to test for compound auto fluorescence at 460 nm (blue) in HepG2 cells (AID 720687). The method in brief: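 Blue-channel autofluorescence (Ex/Em 405/460 nm, triamterene-equivalent) was measured after 1 hr compound exposure at 37 C, 5% CO2. Cells were HepG2, plated overnight at 37 C in MEM plus 10% FBS.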
The target in assay [17] is Glucocorticoid receptor (Homo sapiens) (UniProt P04150). As to the kind of experiment: qHTS assay to identify small molecule agonists of the glucocorticoid receptor (GR) signaling pathway (AID 720691; active means well fitted activation curve with a large enough effect in the signal ratio in the repeat runs, not every such curve was filed as active; the % refers to the signal ratio). The following applies: GR-bla HeLa, beta-lactamase reporter ratio, 18 h; activation: at 62.4 µM (top of the series) unless noted. The method, boiled down:
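GR-bla HeLa cells carrying a GRE-driven beta-lactamase reporter, exposed to compounds for 18 h at 37 C. Reporter activation read as fluorescence after 2 h with LiveBLAzer B/G FRET substrate at room temperature.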

For assay [18] the target is unchanged. In words: qHTS assay to identify small molecule antagonists of the glucocorticoid receptor (GR) signaling pathway (AID 720692; active means well fitted inhibition curve with a large enough effect in the signal ratio in the repeat runs, not every such curve was filed as active; the % refers to the signal ratio). The method in brief:
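GR-bla HeLa cells carrying a GRE-driven beta-lactamase reporter received compound after 4 h plating, then dexamethasone (5 nM final). After 18 h at 37C, the FRET substrate was loaded for 2 h at room temperature and fluorescence read.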

Assay [19] is described as follows: qHTS assay for small molecule agonists of the p53 signaling pathway - cell viability (AID 651633; calls by dose curve;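 further: p53RE-bla HCT reporter cells with a stable beta-lactamase p53 reporter; nearly all actives have a fitted effect of over 30% in size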). The method, boiled down:
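Viability counter-read: CellTiter-Glo luminescence (30 min, room temperature) in the same p53RE-bla plates. These plates had been exposed to compounds for 16 h at 37 C.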

Assay [20] is described as follows: qHTS assay for small molecule disruptors of the mitochondrial membrane potential (AID 720635). The method, boiled down:
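Mitochondrial membrane potential tracked with Mito-MPS dye, red aggregates (ex 540/em 590 nm) against green monomers (ex 490/em 535 nm). Compound treatment 1 hr at 37C, dye 30 min in HepG2.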

Molecules are shown by their SMILES. Values without a mark were called inactive. Records with an inconclusive call do not appear. Active and inactive are the calls of the source. Unless noted, the call rests on the fitted dose curve; in most records, active means well fitted curve in the direction sought with a large enough effect in the repeat runs; inconclusive means weak or mixed curves; inactive means no such curve, though single readings can be large; an effect the other way counts as inactive or inconclusive.

Chain of Glucocorticoid receptor (Homo sapiens) (P04150 whole entry, looked up): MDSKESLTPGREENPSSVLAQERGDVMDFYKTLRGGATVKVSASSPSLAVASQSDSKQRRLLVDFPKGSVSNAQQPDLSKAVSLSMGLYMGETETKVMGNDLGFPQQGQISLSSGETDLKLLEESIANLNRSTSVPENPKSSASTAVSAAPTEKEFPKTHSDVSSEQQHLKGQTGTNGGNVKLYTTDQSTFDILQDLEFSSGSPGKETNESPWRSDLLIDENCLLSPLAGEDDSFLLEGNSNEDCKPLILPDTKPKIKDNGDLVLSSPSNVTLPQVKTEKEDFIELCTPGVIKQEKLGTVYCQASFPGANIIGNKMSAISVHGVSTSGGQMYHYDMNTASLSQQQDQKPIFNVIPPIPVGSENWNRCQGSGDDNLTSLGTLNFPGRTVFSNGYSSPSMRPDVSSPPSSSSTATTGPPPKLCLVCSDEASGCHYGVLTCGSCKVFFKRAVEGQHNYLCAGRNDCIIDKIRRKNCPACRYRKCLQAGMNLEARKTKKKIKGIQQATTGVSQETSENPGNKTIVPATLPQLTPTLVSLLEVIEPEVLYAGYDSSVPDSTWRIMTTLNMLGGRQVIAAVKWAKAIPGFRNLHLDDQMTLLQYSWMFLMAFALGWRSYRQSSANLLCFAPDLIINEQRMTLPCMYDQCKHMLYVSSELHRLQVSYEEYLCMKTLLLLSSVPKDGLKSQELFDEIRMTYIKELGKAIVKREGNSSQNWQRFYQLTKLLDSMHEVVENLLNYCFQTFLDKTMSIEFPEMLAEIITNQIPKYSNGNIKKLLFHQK

`CCOCC(O)COc1ccc(NC(=O)CC[S+](C)C)cc1` (stereo unspecified): the Potency result in [1], in assay [2], in [3], in assay [4], in assay [5] and in [6] was “inactive” in each case. Moreover, the Potency result in [8], in assay [12], in [13], in [15], in [17] and in assay [18] was “inactive” throughout. The outcome in [7], in assay [9], in [10], in assay [11], in assay [14] and in [16] was inactive.

`CCCCC`: the Potency result in [1], in assay [2], in assay [3], in [4], in [5] and in [6] was “inactive” in each case. For the same compound, the Potency entry in [12], in assay [13], in assay [15] and in [17] was “inactive” in each case. Moreover, the result in assay [7], in assay [9], in assay [11], in [14] and in [16] was inactive.

As to `C[C@@H](c1ncncc1F)C(O)(Cn1cncn1)c1ccc(F)cc1F` (stereo partly specified), the Potency result in [1], in assay [2], in assay [3], in assay [4], in [5] and in [6] was “inactive” each time. For the same compound, the Potency result in [8], in [12], in assay [13], in assay [15], in assay [17] and in assay [18] was “inactive” each time. Moreover, the compound was called inactive in assay [7], in assay [9], in assay [10], in assay [11], in [14] and in [16].

Take `COc1cc(C(=O)OCCCN2CCCN(CCCOC(=O)c3cc(OC)c(OC)c(OC)c3)CC2)cc(OC)c1OC`: the Potency result in assay [1], in [3], in assay [4], in [5], in [6] and in [8] was “inactive” throughout. In addition, the Potency result in assay [12], in assay [13], in assay [15], in [17] and in assay [18] was “inactive” throughout. Also, the Potency in [2] was 8.41 µM (active). Further, the call in assay [7], in [9], in assay [11] and in [16] was inactive.

On to `CC1=CC[C@H](C(C)C)C=C1`, for which the Potency entry in assay [1], in [2], in assay [19], in [3], in assay [5] and in assay [8] was “inactive” in each case. The Potency entry in assay [13] and in assay [15] was “inactive” throughout. The compound was called inactive in assay [7], in [9], in assay [10], in [11], in [14] and in [16].

Consider `Cc1cc(C(=O)O)ccc1[N+](=O)[O-]`, for which the Potency entry in assay [1], in [2], in assay [3], in assay [4], in assay [20] and in [5] was “inactive” each time. The Potency entry in [6], in assay [8], in assay [12], in assay [13], in assay [15] and in assay [17] was “inactive” throughout. Further, the compound was called inactive in assay [7], in assay [9], in assay [10], in assay [11], in assay [14] and in assay [16].

As to `NC(=O)C(c1ccccc1)(c1ccccc1)[C@@H]1CCN(CCc2ccc3c(c2)CCO3)C1`, the Potency entry in assay [1], in assay [2], in assay [3], in assay [4], in assay [5] and in assay [6] was “inactive” each time. Besides, the Potency entry in [8], in assay [13], in [15], in assay [17] and in [18] was “inactive” throughout. The compound was called inactive in assay [7], in [9], in assay [10], in assay [11], in assay [14] and in [16].
